The text below walks through data of PubChem BioAssay.

The structures appear in SMILES notation.

In the assay the target is NADPH oxidase 5 (Homo sapiens) (UniProt Q96PH1). Put plainly: NOX5-dependent H2O2 signal modulators, primary screen, NOX inhibitor project, cell-based, HEK293-NOX5, Amplex Red fluorescence (AID 1161). The note with it: HEK293-NOX5, ionomycin, 45 min, higher = more signal.
NADPH oxidase 5 (Homo sapiens), sequence (Q96PH1 whole entry, looked up): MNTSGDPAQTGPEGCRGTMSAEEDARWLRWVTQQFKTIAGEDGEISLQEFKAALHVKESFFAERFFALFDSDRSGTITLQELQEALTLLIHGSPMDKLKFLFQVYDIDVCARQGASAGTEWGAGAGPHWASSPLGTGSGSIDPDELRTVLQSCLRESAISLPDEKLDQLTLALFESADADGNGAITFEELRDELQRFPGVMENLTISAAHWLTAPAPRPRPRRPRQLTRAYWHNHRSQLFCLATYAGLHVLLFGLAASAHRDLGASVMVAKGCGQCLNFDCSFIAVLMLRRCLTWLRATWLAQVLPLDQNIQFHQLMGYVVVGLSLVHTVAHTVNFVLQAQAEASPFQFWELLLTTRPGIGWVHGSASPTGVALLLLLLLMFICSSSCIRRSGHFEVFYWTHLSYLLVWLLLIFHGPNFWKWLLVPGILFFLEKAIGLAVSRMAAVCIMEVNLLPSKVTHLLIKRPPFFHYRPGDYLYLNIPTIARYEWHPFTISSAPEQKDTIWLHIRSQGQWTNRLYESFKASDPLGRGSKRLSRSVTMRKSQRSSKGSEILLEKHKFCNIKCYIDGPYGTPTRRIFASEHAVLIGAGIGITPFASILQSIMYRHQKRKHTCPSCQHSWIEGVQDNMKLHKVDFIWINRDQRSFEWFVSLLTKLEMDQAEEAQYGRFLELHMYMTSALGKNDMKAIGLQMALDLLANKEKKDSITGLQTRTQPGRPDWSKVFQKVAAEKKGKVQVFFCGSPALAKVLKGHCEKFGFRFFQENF
For the compound `NC(=O)[C@H]1[C@@H]2C(=O)O[C@@H](c3ccccc3)[C@@H](c3ccccc3)N2[C@@H](c2ccc(OCCO)cc2)[C@]12C(=O)Nc1ccc(C#CCCO)cc12`, the z-score is 1.13.
With `COc1cc(C(O)C2C=CC3C(=O)N(C)C(=O)C3N2Nc2ccccc2)cc(OC)c1OC` (stereo not drawn) the figure was -2.14; with `C#Cc1cc2ccccc2oc1=O`, -0.807; with `CC(=O)NCCCC[C@@H]1NC(=O)[C@@H]2C[C@H](C(=O)NCCCCCN)[C@H](c3cccc(OCCO)c3)N2C1=O`, 1.74.
The compound `COc1ccc(CCNC(=O)[C@@]2(c3ccc([N+](=O)[O-])cc3)CC(=O)N(C3CCCCC3)[C@@H]2c2ccc(CO)cc2)cc1` displayed a z-score of 0.0392.
For the compound `NCCCCCNC(=O)[C@@H]1C[C@@H]2C(=O)N[C@@H](CCCCN)C(=O)N2[C@@H]1c1ccc(O)cc1`, the z-score worked out at 1.48.
As for `NCCCCCNC(=O)[C@H]1C[C@H]2C(=O)N3CCC[C@H]3C(=O)N2[C@H]1c1cccc(OCCO)c1`, the z-score stood at 2.48.
`COCCOC(=O)N1C(=O)[C@@]2(c3cc(C#CCCO)ccc31)[C@H](c1ccc(OCCO)cc1)N1[C@H](c3ccccc3)[C@H](c3ccccc3)OC(=O)[C@H]1[C@@H]2C(=O)Nc1nc2ccccc2s1` yielded a z-score of 1.43.
As to `COC(=O)C1=CC(CCCO)=CC(c2cccs2)N(C)C=C1C(=O)OC` (stereo not drawn), the z-score came to 0.931.
Regarding `COCCOC(=O)N1C(=O)[C@@]2(c3cc(C#CC4(O)CCCCCC4)ccc31)[C@H](c1ccc(O)cc1)N1[C@H](c3ccccc3)[C@H](c3ccccc3)OC(=O)[C@H]1[C@@H]2C(=O)N1CCN(c2ncccn2)CC1`, the z-score was determined as 1.11.
Turning to `COc1ccc([Si](C)(C)[C@@H]2[C@@H](CCO)O[C@]3(C(=O)N(Cc4cccc(NC(=O)[C@H](C)O)c4)c4ccccc43)[C@H]2C)cc1`, the z-score is -0.256.
In the case of `Cc1ccc(S[C@]2(C(=O)O)CC(=O)N(C3CCCCC3)[C@@H]2c2ccc(CO)cc2I)cc1`, the z-score is -1.86.
In the case of `O=C1C[C@]2(c3ccc([N+](=O)[O-])cc3)C(=O)N(C3CC3)c3cc(CO)ccc3[C@H]2N1CC12CC3CC(CC(C3)C1)C2`, the z-score was found to be 0.0712.
As for `COCCCNC(=O)[C@@]1(Sc2ccc(C)cc2)CC(=O)N(C2Cc3ccccc3C2)[C@@H]1c1ccc(CO)cc1`, the z-score is -1.76.
Regarding `O=C1OCCC=C[C@H]2OC34C=CCN(c5ccc6ccccc6c5)C(=O)[C@H]3N(CCCO)C(=O)[C@@H]4C12` (stereo partly drawn), the z-score amounted to 0.741.
With `COC(=O)[C@@]1(Cc2ccc(F)cc2)[C@H]2c3cc(C(=O)N(C)C)n(CCc4ccc(OC)c(Br)c4)c3C[C@H]2CN1C(=O)c1ccccc1`, the z-score was -4.26.
`[N-]=[N+]=Nc1ccccc1C[C@@]1(C(N)=O)N=C(c2ccc(OCCCO)cc2)O[C@@H]1c1ccccc1N=[N+]=[N-]` gave a z-score of -1.55.
Compound `O=C(NCc1ccc(F)cc1)[C@H]1C[C@H]2C(=O)NCC(=O)N2[C@H]1c1ccc(O)cc1` displayed a z-score of 0.693.
Regarding `C=CCNC(=O)[C@@H]1[C@H]2C(=O)O[C@H](c3ccccc3)[C@H](c3ccccc3)N2[C@H](c2ccccc2OCCO)[C@@]12C(=O)Nc1ccc(C#CCCO)cc12`, the z-score was determined as 0.849.
With `CCOC(=O)C[C@H]1[C@H](OC(=O)Cc2ccc3c(c2)OCO3)[C@@H](NC(=O)C2CCCCC2)c2cc(OCCCO)ccc2N1C(=O)c1ccccc1`, the z-score was -0.206.
Turning to `COc1ccc([Si](C)(C)[C@@H]2[C@@H](CCO)O[C@]3(C(=O)N(Cc4ccccc4)c4ccc(N5CCOC5=O)cc43)[C@H]2C)cc1`, the z-score was -1.07.
To `C=C(/C(=C/C[C@H](OC(C)=O)c1ccc(CO)o1)c1cnc2ccccc2c1)C(C)C` belongs -0.219; to `CCCCCCCCCCC(O)C1C=CC2C(=O)N(c3ccccc3)C(=O)C2N1Nc1ccc(C#N)cc1` (stereo not drawn), -0.266.
